Fam108B inh: mouse Fam108B serine hydrolase inhibitors, primary screen, counter-screen for RBBP9 inhibitor project, biochemical, fluorescence polarization. recombinant Fam108B, FP-Rh probe fluorescence polarization. inhibition, % at 9.51 µM. 300,000 tested, 0.33% active;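 active = inhibition above the screen mean inhibition plus 3 SD, computed separately per campaign, cut at about 18% in these data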;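 note: inhibitors lower polarization as less probe binds the enzyme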
PAD4 FP inh: human PAD4 inhibitors, primary screen, biochemical, fluorescence polarization, 1536-well format. Protein-arginine deiminase type-4 (Homo sapiens), Q9UM07. recombinant PAD4, RCA probe fluorescence polarization. inhibition, % at 6.36 µM. 330,000 tested, 0.41% active. AID 485272, 2010;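 active = percent inhibition above a cutoff equal to the mean of all tested compounds plus 3 SD, cut at about 15% in these data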;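 note: 0% = PAD4 with RCA probe and DMSO and 100% = probe without PAD4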
LYPLA2 inh: LYPLA2 inhibitors, primary screen, counter-screen for PME1 inhibitor project, biochemical, fluorescence polarization, FP-Rh probe ABPP. recombinant LYPLA2. 320,000 tested, 0.38% active. inhibition, % at 5.9 µM;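 active = inhibition above the screen-wide mean plus 3 SD, limit set per campaign, cut at about 26% in these data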;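 note: 0% = LYPLA2 with DMSO and 100% = wells lacking LYPLA2 enzyme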
LYPLA1 inh: LYPLA1 inhibitors, primary screen, counter-screen for PME1 inhibitor project, biochemical, fluorescence polarization, FP-Rh probe ABPP; Acyl-protein thioesterase 1 (Homo sapiens), O75608; recombinant LYPLA1; inhibition, % at 5.9 µM; 320,000 tested, 0.16% active; AID 2174, 2009;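 active = inhibition above the mean of all tested compounds plus 3 SD, set per campaign, cut at about 14% in these data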;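 note: inhibitors block serine hydrolase probe labeling of LYPLA1 so polarization falls; 0% = enzyme with DMSO and 100% = wells lacking LYPLA1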
GSTO1 inh: inhibitors of recombinant GSTO1, primary screen, counter-screen for RBBP9 inhibitor project, biochemical, fluorescence polarization | Glutathione S-transferase omega-1 (Homo sapiens), P78417 | activity-based probe fluorescence polarization | inhibition, % at 5.96 µM | 300,000 tested, 1.1% active;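 active = inhibition above the campaign mean inhibition plus 3 SD, cut at about 35% in these data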;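 note: 0% = GSTO1-1 with DMSO and 100% = wells lacking GSTO1-1 enzyme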
PME-1 inh: PME-1 inhibitors via competitive probe labeling, primary screen, biochemical, fluorescence polarization, FP-Rh probe, HTS. Protein phosphatase methylesterase 1 (Homo sapiens), Q9Y570. recombinant PME-1. inhibition, % at 5.9 µM. 320,000 tested, 0.53% active;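 active = inhibition above the campaign mean of all compounds plus 3 SD, cut at about 26% in these data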;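 note: competitive labeling of PME-1 active site by serine hydrolase directed probe; 0% = PME-1 with DMSO and 100% = wells lacking PME-1 enzyme; inhibitors block probe labeling so polarization falls and inhibition rises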
Target sequence (Q9Y570 whole entry, looked up): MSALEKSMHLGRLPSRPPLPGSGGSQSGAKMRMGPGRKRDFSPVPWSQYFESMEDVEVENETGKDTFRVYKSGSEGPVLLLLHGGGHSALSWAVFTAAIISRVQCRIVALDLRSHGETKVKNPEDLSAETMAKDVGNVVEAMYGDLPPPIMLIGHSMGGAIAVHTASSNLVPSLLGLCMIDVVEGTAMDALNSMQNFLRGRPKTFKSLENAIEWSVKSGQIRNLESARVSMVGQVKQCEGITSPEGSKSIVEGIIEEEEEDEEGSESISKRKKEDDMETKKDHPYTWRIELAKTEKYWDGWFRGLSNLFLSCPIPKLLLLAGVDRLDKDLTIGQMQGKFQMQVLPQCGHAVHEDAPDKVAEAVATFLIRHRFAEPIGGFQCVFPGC
GSTO1 confirm: GSTO1 inhibitor hit confirmation, counter-screen for RBBP9 inhibitor project, biochemical, fluorescence polarization, triplicate | shares compounds with GSTO1 inh | recombinant GSTO1, probe fluorescence polarization | 2,400 tested, 54% active | inhibition, % at 5.96 µM;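 active = inhibition above the primary screen's cutoff, its mean inhibition plus 3 SD, cut at about 35% in these data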;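 note: loss of polarization as inhibitors block binding of rhodamine sulfonate ester activity probe; 0% = GSTO1 with DMSO and 100% = wells lacking GSTO1 enzyme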
GSTO1 ABPP inh: inhibitors of purified human GSTO1, late-stage follow-up, biochemical, gel ABPP, SE-Rh probe, percent inhibition; shares compounds with GSTO1 inh; AID 463110, 2010; inhibition, % at 1 µM; recombinant GSTO1, gel ABPP SE-Rh probe fluorescence; 130 tested, 30% active;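 active = inhibition of the enzyme GSTO1 above about 75%, limit read from the data; inactive = inhibition below that limit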
* = called active by the depositor; . = no result given. Only some compounds are listed: those with a hit (about 1.8% of all), similar ones and a draw of the others.

SMILES	Fam108B inh	PAD4 FP inh	LYPLA2 inh	LYPLA1 inh	GSTO1 inh	PME-1 inh	GSTO1 confirm	others
CN(c1ccccc1)S(=O)(=O)c1ccc(NC(=O)c2ccccc2)cc1	-6.2	-8.0	-3.8	-8.2	-5.0	-17.2	.
Nc1c(C(=O)N/N=C/c2cccnc2)oc2nc(-c3ccco3)cc(-c3ccco3)c12	-0.2	-3.0	-9.2	-2.3	9.2	7.3	.
CCC(NC(C)C)C(O)c1ccc(O)c(O)c1 (stereo unspecified)	-2.0	-3.0	-1.5	-0.3	50.0*	-5.6	2.4
Cc1ccc(C)c(S(=O)(=O)N2CCN(c3nc(-c4cccnc4)nc4ccccc34)CC2)c1	.	-0.7	-16.9	-6.5	.	6.8	.
O=C(OCc1ccc(O)cc1)c1c(-c2ccsc2)oc2ccc(N3CCOCC3)cc12	0.1	-2.5	7.4	-0.8	-3.1	15.4	.
COc1ccc(-c2[nH]ncc2CN2CCN(Cc3cccs3)CC2)cc1F	-3.2	0.4	2.7	1.0	72.4*	-6.2	3.8
COc1cc2c(cc1OC)C(c1ccccc1)N(C(=O)CCl)CC2 (stereo unspecified)	2.7	5.5	-2.8	0.6	88.1*	9.9	95.7*	GSTO1 ABPP inh=75.0*
Cc1ccc(C2=NN(C(=O)CCl)C(c3cccs3)C2)o1 (stereo unspecified)	-2.6	7.2	9.9	4.1	99.2*	4.5	96.3*
Cn1c(=O)[nH]c(=O)c2c1nc(N1CCCCC1)n2CC(O)COc1ccc([N+](=O)[O-])cc1 (stereo unspecified)	3.2	-2.6	4.2	-3.1	-5.9	-0.8	.
COc1cc(C2C(C#N)=C(N)Oc3c2c(-c2ccccc2)nn3-c2ccccc2)cc(OC)c1OC (stereo unspecified)	-2.7	11.7	-4.6	1.4	51.9*	4.9	14.2
O=C(Nc1cccnc1)c1ccc2c(c1)C(=O)N(Cc1cccnc1)C2=O	2.9	0.7	1.7	-0.6	-5.3	1.6	.
CCC(=O)Nc1ccc(C(=O)COC(=O)Cc2ccsc2)cc1	.	-4.0	7.3	1.4	.	0.1	.
O=C1C(=Cc2ccco2)C(=O)c2ccccc21	7.0	-2.1	7.6	0.3	37.9*	2.9	26.6
CC(=O)NCCc1cnc[nH]1	0.2	1.3	3.0	0.7	47.3*	2.0	3.3
O=C(OCC(=O)N1CCC(c2ccccc2)=N1)c1ccc(Cl)s1	.	-0.7	.	.	.	.	.
CN(C)c1ccc(N=Cc2ccco2)cc1	0.8	20.5*	1.8	-3.0	73.4*	6.1	5.0
COc1ccc(CN(CCC(c2ccccc2)c2ccc(OC(C)C)cc2)C(=O)CCl)cc1OC (stereo unspecified)	-2.6	11.0	14.7	-0.5	78.3*	-3.7	90.1*	GSTO1 ABPP inh=90.0*
COc1ccccc1N(CC1CO1)S(=O)(=O)c1ccc(C)cc1 (stereo unspecified)	2.0	1.5	3.3	1.3	74.7*	-2.3	82.6*	GSTO1 ABPP inh=41.0
O=C1c2ccccc2C(=O)C12OC2c1ccc(Cl)cc1 (stereo unspecified)	5.1	-17.9	1.9	0.4	44.7*	3.5	14.6
CCN(C[C@H]1N[C@@](Cc2ccccc2)(C(=O)OC)[C@H]2C(=O)N(Cc3ccccc3)C(=O)[C@@H]12)C(=O)C1CCCCC1	.	0.1	.	.	.	.	.
CN1c2ccccc2C(C)(C)C12CC(CCl)=NO2 (stereo unspecified)	0.6	-11.1	-21.3	-4.3	46.1*	-1.4	96.3*	GSTO1 ABPP inh=64.0
COc1cccc(/C=C/C(=O)OCC(=O)NCC2CCCCC2)c1OC	.	-1.7	-3.3	-1.8	.	-5.5	.

Screens from PubChem.
